Consider 8 sequences from paper PMC7862700, “An all-to-all approach to the identification of sequence-specific readers for epigenetic DNA modifications on cytosine”.

Assay in all cases: DAPPL (digital affinity profiling via proximity ligation, sequencing); 10 mM Tris-HCl pH 7.5, 50 mM NaCl, 1 mM DTT, 4% glycerol, room temperature, 30 min; GST-TFs on glutathione beads, 16-mer random dsDNA library, 0.1% formaldehyde crosslink after washing; high values mean tight binding
Holding throughout (conditions): protein: recombinant; tags: N-terminal GST; dsDNA, one strand shown

One test has as its target T1, FLI1 (Homo sapiens, UniProt Q01543 1-452).
T1 sequence: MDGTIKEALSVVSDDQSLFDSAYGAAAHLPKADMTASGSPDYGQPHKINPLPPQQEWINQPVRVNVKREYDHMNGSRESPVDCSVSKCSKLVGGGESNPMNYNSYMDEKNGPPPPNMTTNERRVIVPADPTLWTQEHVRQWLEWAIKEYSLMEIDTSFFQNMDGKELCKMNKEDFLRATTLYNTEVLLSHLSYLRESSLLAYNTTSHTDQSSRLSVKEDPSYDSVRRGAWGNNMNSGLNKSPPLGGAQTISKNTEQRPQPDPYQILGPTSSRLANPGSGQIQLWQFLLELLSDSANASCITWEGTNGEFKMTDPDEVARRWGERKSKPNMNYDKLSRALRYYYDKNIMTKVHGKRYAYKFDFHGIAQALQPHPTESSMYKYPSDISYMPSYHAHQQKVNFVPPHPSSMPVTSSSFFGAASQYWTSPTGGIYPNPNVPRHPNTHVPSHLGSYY
In short, it runs like this:
(§1)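 After expression in yeast as GST fusions, human transcription factors were bound to glutathione beads, DNA-barcoded and mixed with a tag-only sample. The pools were incubated with 200 nmole of a 16-mer random double-stranded DNA library in Tris/NaCl/DTT/glycerol buffer (30 min, room temperature), washed and crosslinked with 0.1% formaldehyde. Proximity ligation with BsaI/T4 ligase ran for 1 h at 37 °C, before PCR amplification and sequencing on an Illumina NextSeq500. Binding signal is a hexamer's read frequency for a factor divided by its frequency for the tag-only sample.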

The next test concerns the target T2, ELK1 (Homo sapiens, UniProt P19419 1-428).
T2 sequence: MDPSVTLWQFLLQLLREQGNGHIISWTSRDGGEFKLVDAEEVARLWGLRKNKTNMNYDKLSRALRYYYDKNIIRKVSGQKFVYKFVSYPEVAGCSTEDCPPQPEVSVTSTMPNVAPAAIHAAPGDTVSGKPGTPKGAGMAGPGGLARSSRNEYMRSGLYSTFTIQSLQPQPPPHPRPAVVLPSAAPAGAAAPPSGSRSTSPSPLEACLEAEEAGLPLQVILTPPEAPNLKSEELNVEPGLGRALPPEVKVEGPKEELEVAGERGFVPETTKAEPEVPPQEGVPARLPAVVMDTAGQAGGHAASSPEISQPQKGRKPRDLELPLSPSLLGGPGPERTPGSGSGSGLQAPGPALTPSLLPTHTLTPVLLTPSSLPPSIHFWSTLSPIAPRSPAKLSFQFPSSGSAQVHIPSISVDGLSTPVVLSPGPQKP
The gist of the method: as §1

The next test has as its target T3, GABPA (Homo sapiens, UniProt Q06546 1-454).
T3 sequence: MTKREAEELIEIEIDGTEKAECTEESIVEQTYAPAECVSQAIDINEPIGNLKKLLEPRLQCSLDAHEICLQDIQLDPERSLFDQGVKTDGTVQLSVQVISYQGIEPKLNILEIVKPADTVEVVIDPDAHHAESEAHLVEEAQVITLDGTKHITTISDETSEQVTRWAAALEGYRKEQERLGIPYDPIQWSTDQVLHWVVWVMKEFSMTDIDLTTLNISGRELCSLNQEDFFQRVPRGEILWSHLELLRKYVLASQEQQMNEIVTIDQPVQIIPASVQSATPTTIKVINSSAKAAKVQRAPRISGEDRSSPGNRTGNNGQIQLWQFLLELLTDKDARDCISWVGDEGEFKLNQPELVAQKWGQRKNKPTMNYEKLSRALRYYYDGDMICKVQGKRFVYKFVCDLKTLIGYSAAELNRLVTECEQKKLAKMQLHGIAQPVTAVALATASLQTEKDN
The gist of the method: as §1

For another test, the target named is T4, ERG (Homo sapiens, UniProt P11308 1-479).
T4 sequence: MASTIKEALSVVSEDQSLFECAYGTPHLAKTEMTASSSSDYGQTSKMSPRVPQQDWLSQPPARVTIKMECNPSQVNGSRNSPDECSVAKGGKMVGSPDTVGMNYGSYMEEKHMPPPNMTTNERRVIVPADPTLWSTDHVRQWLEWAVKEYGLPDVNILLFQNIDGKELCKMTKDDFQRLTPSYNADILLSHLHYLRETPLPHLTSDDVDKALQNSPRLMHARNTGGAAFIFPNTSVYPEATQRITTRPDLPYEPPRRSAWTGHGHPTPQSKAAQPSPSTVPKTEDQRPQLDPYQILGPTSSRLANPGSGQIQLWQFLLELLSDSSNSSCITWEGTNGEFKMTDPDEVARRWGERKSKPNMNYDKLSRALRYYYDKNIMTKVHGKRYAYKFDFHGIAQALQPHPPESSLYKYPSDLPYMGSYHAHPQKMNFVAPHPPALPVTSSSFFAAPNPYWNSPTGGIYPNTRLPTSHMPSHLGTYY
In short, it runs like this: as §1

The target in a further test is ELF1 (Homo sapiens, UniProt P32519 1-619). The gist of the method: as §1
Another test deals with T5, EHF (Homo sapiens, UniProt Q9NZC4 1-300).
T5 sequence: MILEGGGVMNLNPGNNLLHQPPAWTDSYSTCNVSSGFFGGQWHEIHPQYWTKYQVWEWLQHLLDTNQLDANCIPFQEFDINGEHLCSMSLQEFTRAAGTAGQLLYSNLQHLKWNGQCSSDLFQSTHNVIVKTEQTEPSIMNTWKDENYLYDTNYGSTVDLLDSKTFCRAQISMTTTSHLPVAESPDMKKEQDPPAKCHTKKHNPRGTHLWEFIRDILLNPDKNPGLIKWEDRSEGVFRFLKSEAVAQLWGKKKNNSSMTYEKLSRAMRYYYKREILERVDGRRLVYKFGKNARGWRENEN
The gist of the method: as §1

The target of a further test is SPI1 (Homo sapiens, UniProt P17947 1-270). The gist of the method: as §1
A further test deals with SPIB (Homo sapiens, UniProt Q01892 1-262). The gist of the method:
as §1

The target in the next test is T6, ELK3 (Homo sapiens, UniProt P41970 1-407).
T6 sequence: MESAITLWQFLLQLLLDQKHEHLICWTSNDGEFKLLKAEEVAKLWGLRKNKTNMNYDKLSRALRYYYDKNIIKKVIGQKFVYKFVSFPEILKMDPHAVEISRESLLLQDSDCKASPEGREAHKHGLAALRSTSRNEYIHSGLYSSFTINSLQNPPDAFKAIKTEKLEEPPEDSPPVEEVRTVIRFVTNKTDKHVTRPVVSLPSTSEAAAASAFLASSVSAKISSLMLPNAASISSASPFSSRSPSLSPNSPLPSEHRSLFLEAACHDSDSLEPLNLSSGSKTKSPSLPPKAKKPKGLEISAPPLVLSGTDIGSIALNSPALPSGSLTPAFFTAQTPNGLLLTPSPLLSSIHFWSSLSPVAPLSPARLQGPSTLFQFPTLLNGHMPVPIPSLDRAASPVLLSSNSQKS
The gist of the method:
as §1

SPIB, sequence (Q01892 whole entry): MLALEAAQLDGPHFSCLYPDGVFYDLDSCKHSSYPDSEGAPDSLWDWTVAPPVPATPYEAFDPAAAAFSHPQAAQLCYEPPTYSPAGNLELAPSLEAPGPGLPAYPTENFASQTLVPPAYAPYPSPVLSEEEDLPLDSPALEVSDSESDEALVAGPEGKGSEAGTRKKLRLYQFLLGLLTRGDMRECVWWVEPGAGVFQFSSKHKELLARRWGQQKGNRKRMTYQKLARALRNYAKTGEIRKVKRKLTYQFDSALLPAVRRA
ELF1, sequence (P32519 whole entry): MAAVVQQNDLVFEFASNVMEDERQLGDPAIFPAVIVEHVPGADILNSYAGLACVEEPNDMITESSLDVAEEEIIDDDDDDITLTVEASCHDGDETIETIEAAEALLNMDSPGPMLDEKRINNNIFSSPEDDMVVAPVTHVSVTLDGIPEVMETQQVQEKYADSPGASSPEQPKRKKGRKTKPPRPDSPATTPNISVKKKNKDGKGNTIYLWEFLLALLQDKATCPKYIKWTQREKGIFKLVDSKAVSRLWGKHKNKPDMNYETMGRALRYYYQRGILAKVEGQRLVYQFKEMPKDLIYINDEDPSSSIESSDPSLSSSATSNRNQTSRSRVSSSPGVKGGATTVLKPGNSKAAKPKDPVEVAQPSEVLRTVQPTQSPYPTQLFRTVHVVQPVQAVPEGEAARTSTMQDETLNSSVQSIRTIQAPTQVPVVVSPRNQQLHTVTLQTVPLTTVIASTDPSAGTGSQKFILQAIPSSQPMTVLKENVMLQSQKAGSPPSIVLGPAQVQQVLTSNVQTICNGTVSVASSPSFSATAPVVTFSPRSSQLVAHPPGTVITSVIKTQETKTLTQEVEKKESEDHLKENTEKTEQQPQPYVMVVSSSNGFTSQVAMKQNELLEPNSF

Consider TCCGAA, for which the binding signal with FLI1 is 1.35 fold enrichment (6-mer frequency, TF over GST control); with ELK1 it was 1.28 fold enrichment (6-mer frequency, TF over GST control); in the test with GABPA, 1.37 fold enrichment (6-mer frequency, TF over GST control); with ERG it was 1.3 fold enrichment (6-mer frequency, TF over GST control); with ELF1 it was 1.23 fold enrichment (6-mer frequency, TF over GST control); with EHF, 1.41 fold enrichment (6-mer frequency, TF over GST control). In addition, the binding signal with SPI1 was 1.25 fold enrichment (6-mer frequency, TF over GST control); with SPIB it was 1.44 fold enrichment (6-mer frequency, TF over GST control); with ELK3, 1.18 fold enrichment (6-mer frequency, TF over GST control).

In the case of GATATA, the binding signal with FLI1 is 1.12 fold enrichment (6-mer frequency, TF over GST control); with ELK1, 1.06 fold enrichment (6-mer frequency, TF over GST control); with GABPA it was 1.15 fold enrichment (6-mer frequency, TF over GST control); with ERG, 1.13 fold enrichment (6-mer frequency, TF over GST control); in the test with ELF1 it was 1.09 fold enrichment (6-mer frequency, TF over GST control); with EHF, 1.18 fold enrichment (6-mer frequency, TF over GST control). The binding signal in the test with SPI1 is 1.09 fold enrichment (6-mer frequency, TF over GST control); with SPIB, 1.06 fold enrichment (6-mer frequency, TF over GST control); with ELK3, 1.17 fold enrichment (6-mer frequency, TF over GST control).

With CTACTC, the binding signal in the test with FLI1 was 1.42 fold enrichment (6-mer frequency, TF over GST control); in the test with ELK1, 1.36 fold enrichment (6-mer frequency, TF over GST control); with GABPA, 1.51 fold enrichment (6-mer frequency, TF over GST control); in the test with ERG, 1.38 fold enrichment (6-mer frequency, TF over GST control); with ELF1, 1.44 fold enrichment (6-mer frequency, TF over GST control); in the test with EHF, 1.38 fold enrichment (6-mer frequency, TF over GST control). Also, the binding signal with SPI1 was 1.47 fold enrichment (6-mer frequency, TF over GST control); in the test with SPIB, 1.59 fold enrichment (6-mer frequency, TF over GST control); with ELK3, 1.46 fold enrichment (6-mer frequency, TF over GST control).

For TCATAT, the binding signal with FLI1 was 1.21 fold enrichment (6-mer frequency, TF over GST control); with ELK1, 1.2 fold enrichment (6-mer frequency, TF over GST control); with GABPA, 1.26 fold enrichment (6-mer frequency, TF over GST control); with ERG it was 1.2 fold enrichment (6-mer frequency, TF over GST control); in the test with ELF1, 1.29 fold enrichment (6-mer frequency, TF over GST control); with EHF, 1.24 fold enrichment (6-mer frequency, TF over GST control). The binding signal was 1.18 fold enrichment (6-mer frequency, TF over GST control) in the test with SPI1; 1.4 fold enrichment (6-mer frequency, TF over GST control) in the test with SPIB; 1.17 fold enrichment (6-mer frequency, TF over GST control) with ELK3.

For the sequence ATGAAA, the binding signal was 1.11 fold enrichment (6-mer frequency, TF over GST control) in the test with FLI1; 1.17 fold enrichment (6-mer frequency, TF over GST control) with ELK1; 1.16 fold enrichment (6-mer frequency, TF over GST control) with GABPA; 1.17 fold enrichment (6-mer frequency, TF over GST control) in the test with ERG; 1.2 fold enrichment (6-mer frequency, TF over GST control) in the test with ELF1; 1.16 fold enrichment (6-mer frequency, TF over GST control) in the test with EHF. Besides, the binding signal in the test with SPI1 is 1.2 fold enrichment (6-mer frequency, TF over GST control); with SPIB it was 1.15 fold enrichment (6-mer frequency, TF over GST control); in the test with ELK3, 1.06 fold enrichment (6-mer frequency, TF over GST control).

In the case of TTTCTC, the binding signal was 1.64 fold enrichment (6-mer frequency, TF over GST control) in the test with FLI1; 1.66 fold enrichment (6-mer frequency, TF over GST control) with ELK1; 1.58 fold enrichment (6-mer frequency, TF over GST control) with GABPA; 1.54 fold enrichment (6-mer frequency, TF over GST control) with ERG; 1.62 fold enrichment (6-mer frequency, TF over GST control) in the test with ELF1; 1.59 fold enrichment (6-mer frequency, TF over GST control) with EHF. The binding signal is 1.7 fold enrichment (6-mer frequency, TF over GST control) with SPI1; 1.63 fold enrichment (6-mer frequency, TF over GST control) with SPIB; 1.46 fold enrichment (6-mer frequency, TF over GST control) with ELK3.

In the case of TCTTGA, the binding signal with FLI1 was 1.33 fold enrichment (6-mer frequency, TF over GST control); in the test with ELK1 it was 1.31 fold enrichment (6-mer frequency, TF over GST control); with GABPA, 1.33 fold enrichment (6-mer frequency, TF over GST control); with ERG it was 1.24 fold enrichment (6-mer frequency, TF over GST control); in the test with ELF1, 1.3 fold enrichment (6-mer frequency, TF over GST control); with EHF, 1.35 fold enrichment (6-mer frequency, TF over GST control). In addition, the binding signal with SPI1 was 1.25 fold enrichment (6-mer frequency, TF over GST control); with SPIB it was 1.27 fold enrichment (6-mer frequency, TF over GST control); with ELK3 it was 1.29 fold enrichment (6-mer frequency, TF over GST control).

For TCACAC, the binding signal is 1.31 fold enrichment (6-mer frequency, TF over GST control) in the test with FLI1; 1.19 fold enrichment (6-mer frequency, TF over GST control) with ELK1; 1.34 fold enrichment (6-mer frequency, TF over GST control) with GABPA; 1.31 fold enrichment (6-mer frequency, TF over GST control) with ERG; 1.32 fold enrichment (6-mer frequency, TF over GST control) in the test with ELF1; 1.3 fold enrichment (6-mer frequency, TF over GST control) with EHF. For the same sequence, the binding signal with SPI1 is 1.23 fold enrichment (6-mer frequency, TF over GST control); with SPIB, 1.29 fold enrichment (6-mer frequency, TF over GST control); with ELK3 it was 1.46 fold enrichment (6-mer frequency, TF over GST control).
